Screen size: about 48,000 compounds; about 13,000 (27%) showed an effect of 50% or more. The list shows a part of the results.
These molecules were tested on Wolbachia pipientis (assay: Anti-Wolbachia Cell-Based Screen). Conditions: 5 µM.
Format: functional
Design: scale not given: in the data most compounds retested in dose-response had high values
For `CC(=O)N1CCC2(CCCN(C(=O)CCN3CCCCC3)C2)C1` (stereo unspecified), the “Percent Effect” value was -26.8%.
With `Cc1ccn(-c2ccccc2NCc2ccccn2)n1` the “Percent Effect” value was 5.866%.
`Cc1noc(C(C)Nc2ccc3oc(C)nc3c2)n1` (stereo unspecified) was tested, and the “Percent Effect” value was 8.533%.
`COc1ccc(CN2CCC=C(C(C)NC(C)=O)C2)cc1` (stereo unspecified) was tested, and the “Percent Effect” value was -15.58%.
In the case of `O=S(=O)(NCCc1nnc2ccccn12)c1cccnc1`, the “Percent Effect” value is reported as -2.198%.
For `CNC(=O)[C@H]1C[C@@H]2CN(C(=O)c3ccco3)C[C@@H]2N1S(C)(=O)=O`, the “Percent Effect” value was 10.85%.
For `O=S(=O)(NCc1ccccc1Cn1cncn1)N1CCCCC1`, the “Percent Effect” value was 112.9%.
`CC(C)N1CCCC(C(=O)N(C)CCCc2cnn(C)c2)C1` (stereo unspecified) was tested, and the “Percent Effect” value was -3.497%.
In the case of `CNCCNc1ccc(-c2nc(-c3cccc(OC)c3OC)no2)cn1`, the “Percent Effect” value is reported as -9.505%.
For `CN(C)CCNc1cc(-c2ncccc2O)c2cc[nH]c2n1`, the “Percent Effect” value was 15.75%.
For `O=C(c1ccc(OCC2CC2)nc1)N1CCCC(n2ccnc2)C1` (stereo unspecified), the “Percent Effect” value was -1.875%.
In the case of `O=C(O)C(F)(F)F.O=C([C@@H]1COC[C@H]2CN(c3ccncn3)C[C@H]21)N1CCCC1`, the “Percent Effect” value is reported as -1.455%.
With `O=C(c1cnccn1)N1C[C@@H]2[C@@H](C1)OCC(=O)N2CC1CCCC1` the “Percent Effect” value was -6.759%.
For `O=C(NCCc1ccn(-c2ccccc2)n1)N1CCCC(O)C1` (stereo unspecified), the “Percent Effect” value was 108.2%.
With `O=C(NCCc1[nH]nc2c1CCCC2)C1CCCN(Cc2ccco2)C1` (stereo unspecified) the “Percent Effect” value was 3.369%.
`CCC(=O)N1CCC(Oc2ccc(C(=O)NCCN(C)C)cc2Cl)CC1` was tested, and the “Percent Effect” value was 19.63%.
For `COCC1CN(Cc2ccc(C)o2)Cc2cnn(CC3CCOCC3)c21.O=C(O)C(F)(F)F.O=C(O)C(F)(F)F` (stereo unspecified), the “Percent Effect” value was 3.505%.
With `CN(Cc1cnn(C)c1)S(=O)(=O)N1CCc2ccccc2C1` the “Percent Effect” value was 11.11%.
In the case of `Cc1cccc2c(CCNC(=O)[C@H](N)c3ccccc3)c[nH]c12`, the “Percent Effect” value is reported as -3.898%.
In the case of `Cc1noc(C)c1CN(C)Cc1csc(-c2ccc(F)cc2)n1`, the “Percent Effect” value is reported as 17.5%.
`CC1=NOC(C(=O)N(C)CCCn2nc(C)cc2C)C1` (stereo unspecified) was tested, and the “Percent Effect” value was 25.07%.
For `O=C(c1ccc2c(c1)[nH]c(=O)n2C1CCCC1)N1CCCSCC1`, the “Percent Effect” value was -3.459%.
In the case of `CS(=O)(=O)c1ccccc1N[C@@H]1c2ccccc2C[C@@H]1O`, the “Percent Effect” value is reported as -8.17%.
For `CC(C)c1cc2c(s1)NC(c1ccccn1)NC2=O` (stereo unspecified), the “Percent Effect” value was 80.13%.
In the case of `O=C(NCC1CC(=O)N(CCc2ccccc2)C1)c1c(F)cccc1F` (stereo unspecified), the “Percent Effect” value is reported as -5.982%.
In the case of `CN(CCN1CCCCCC1)C(=O)c1c(O)cccc1O`, the “Percent Effect” value is reported as -5.64%.
For `COc1ccc(CC(=O)N2CCC[C@@H](N)[C@@H]2c2ccccc2F)cc1.Cl`, the “Percent Effect” value was 65.32%.
For `CC(C)(C)n1ncc(NCc2ccccc2)c(Cl)c1=O`, the “Percent Effect” value was -16.67%.
`Cc1ccc(OCc2nnc(SCC3CCCN(C)C3)o2)cc1` (stereo unspecified) was tested, and the “Percent Effect” value was 8.956%.
In the case of `Cc1cc(C)c2nc(C)c(C(=O)N3CCC(CCN(C)C)CC3)cc2c1`, the “Percent Effect” value is reported as 84.1%.
With `CC(=O)Nc1nc(CN2CCn3c(nnc3C(C)C)C2)cs1` the “Percent Effect” value was 134.2%.
With `O=C(CN(Cc1cccs1)C1CCS(=O)(=O)C1)NC1CCCCC1` (stereo unspecified) the “Percent Effect” value was 14.98%.
With `CCCS(=O)(=O)N1CCC2(CC(=O)N(c3cnn(C)c3)C2)C1` (stereo unspecified) the “Percent Effect” value was 9.344%.
`N#Cc1ccc(S(=O)(=O)NC(=O)C2CC2)c(C(F)(F)F)c1` was tested, and the “Percent Effect” value was 6.344%.
For `OCCNc1nccc(-c2c[nH]nc2-c2cccnc2)n1`, the “Percent Effect” value was 121.3%.
`CCC1CN(CC(=O)N2CCN(C(C)=O)CC2)CCN1CCOC` (stereo unspecified) was tested, and the “Percent Effect” value was 107.2%.
With `CO[C@H]1CN(C(C)C)C[C@@H]1NC(=O)c1cc(-c2ccccc2O)n[nH]1` the “Percent Effect” value was 3.341%.
With `COCCC1(CO)CCCN(C(=O)c2cccnc2OC)C1` (stereo unspecified) the “Percent Effect” value was -0.7359%.
In the case of `CCOc1ccc(C(=O)NS(=O)(=O)c2cncc(Br)c2)cc1OC`, the “Percent Effect” value is reported as -12.86%.
With `CN(C)CC1CN(C(=O)Cc2ccccc2)Cc2nccn2C1.O=C(O)C(F)(F)F` (stereo unspecified) the “Percent Effect” value was 102.6%.
In the case of `CCCc1nnc(N2CCC(N3CCCC3)CC2)o1`, the “Percent Effect” value is reported as 13.58%.
In the case of `Cc1cc(C)c(CNc2cnn(CC(O)CN(C)C)c2)c(C)c1` (stereo unspecified), the “Percent Effect” value is reported as 97.23%.
With `Cc1cccc(COCC2c3nnn(C)c3CCN2Cc2ccoc2)n1.O=C(O)C(F)(F)F.O=C(O)C(F)(F)F` (stereo unspecified) the “Percent Effect” value was -0.8413%.
With `CCSCCNc1nc2c(s1)c(C)nn2C` the “Percent Effect” value was 7.108%.
`O=C(O)c1cc2c(c(S(=O)(=O)N(CCCO)c3ccccc3)c1)CCC2` was tested, and the “Percent Effect” value was -6.874%.
With `Cc1nn(C)c(Cl)c1C1CCCN1CC(=O)NCc1ccco1` (stereo unspecified) the “Percent Effect” value was 93.09%.
For `O=C(NC[C@H]1OC[C@@H]2CCN(C3CCOCC3)C[C@@H]21)c1ccncc1.O=C(O)C(F)(F)F.O=C(O)C(F)(F)F`, the “Percent Effect” value was -8.097%.
With `O=C(O)C(F)(F)F.O=C(c1ccoc1)N1CCO[C@]2(CCC[C@@H]2COCc2cccnc2)C1` the “Percent Effect” value was -7.34%.
For `Cc1nc(CN2CCCN(C(=O)c3sccc3C#N)CC2)cs1`, the “Percent Effect” value was 111.7%.
In the case of `CN1C(=O)CCc2cc(NC(=O)C3CC3)ccc21`, the “Percent Effect” value is reported as -10.85%.
`Cn1cnnc1-c1cncc(NCc2cccc3c2OCO3)c1` was tested, and the “Percent Effect” value was -7.225%.
With `Cc1noc(C)c1CN(C)C(=O)CCOc1ccc(Cl)cc1` the “Percent Effect” value was 13.27%.
In the case of `CCn1cc(NC(=O)NCC(C)O)cn1` (stereo unspecified), the “Percent Effect” value is reported as -13.78%.
For `CN(C(=O)CN1CCCC1=O)C1CCCN(C2Cc3ccccc3C2)C1` (stereo unspecified), the “Percent Effect” value was -3.019%.
In the case of `Cc1ccc(NC(=O)N2CCC3(CCC(C(=O)N(C)C)O3)CC2)cc1` (stereo unspecified), the “Percent Effect” value is reported as 103.6%.
`NC(=O)c1c(NC(=O)CCCC(=O)O)sc2c1CCc1ccccc1-2` was tested, and the “Percent Effect” value was 119.8%.
For `Cc1nn(CCC(=O)N2CCN(Cc3cnn(C)c3C)CC2)c(C)c1Br`, the “Percent Effect” value was 118.1%.
For `Cc1nc(N(C)C/C=C/c2ccccc2)c2cnn(C)c2n1`, the “Percent Effect” value was 1.614%.
With `Cc1cc(Br)oc1C(=O)N1CCN(CC(N)=O)CC1` the “Percent Effect” value was -14.01%.
For `Cn1cc(C2CC(=O)NC23CCN(c2ncc(F)cn2)CC3)cn1` (stereo unspecified), the “Percent Effect” value was -28.26%.
For `O=C(O)C(F)(F)F.O=C1COC2(CCN(Cc3cccs3)CC2)CN1c1cncnc1`, the “Percent Effect” value was 100.5%.
For `O=c1cc(-c2ccncc2)nc(-c2ccc(CN3CC[C@@H](O)C3)cc2)[nH]1`, the “Percent Effect” value was 1.525%.
`Cc1cccc2c1OCCC2NCc1c(C)nn(C)c1N(C)C` (stereo unspecified) was tested, and the “Percent Effect” value was -23.23%.
In the case of `CCN(CC)C(=O)CCNC(=O)N(C)Cc1ccc(SC)c(OC)c1`, the “Percent Effect” value is reported as 28.83%.
For `CN(Cc1cc(Br)cn1C)C(=O)c1cscn1`, the “Percent Effect” value was 4.085%.
For `CN(C)C(=O)c1nc(CN2C(=O)OC[C@@H]2c2ccccc2)no1`, the “Percent Effect” value was 1.255%.
In the case of `O=C(c1ccccc1)N1CCC2(CC1)CC(Oc1ccccc1)CO2` (stereo unspecified), the “Percent Effect” value is reported as 2.639%.
In the case of `O=S(=O)(NCCCn1ccc2ccccc21)N1CCCCC1`, the “Percent Effect” value is reported as -18.64%.
For `Cc1cnn(CC2CN(Cc3nc(C)c(C)o3)CCO2)c1` (stereo unspecified), the “Percent Effect” value was 94.42%.
`CN(Cc1ccccc1)C(=O)CCN1CCC2(CC1)[C@H](O)C[C@@H]2O` was tested, and the “Percent Effect” value was -5.462%.
`O=C(c1ccc(F)cc1)N1CCOC(c2nc(-c3ncccn3)no2)C1` (stereo unspecified) was tested, and the “Percent Effect” value was 124.8%.
For `COc1cc(Cl)ccc1C(=O)NCc1n[nH]c(C)n1`, the “Percent Effect” value was -9.051%.
For `Cn1cc(CN2CCCC(CCc3ccc(F)c(F)c3)C2)cn1` (stereo unspecified), the “Percent Effect” value was -4.852%.
In the case of `O=C(C1CCCN1Cc1nc(-c2ccco2)no1)N1CCSCC1` (stereo unspecified), the “Percent Effect” value is reported as 97.23%.
In the case of `O=C(Cn1ccnc1)N1C[C@@H]2CC[C@H](Oc3ccccc3Cl)[C@@H]2C1`, the “Percent Effect” value is reported as -8.109%.
With `CN1CCN(c2nc(O)cc(Cc3ccccc3F)n2)CC1` the “Percent Effect” value was 156.6%.
In the case of `CSCCC(=O)N(C/C=C/c1ccccc1)CCO`, the “Percent Effect” value is reported as -21.61%.
With `CNC(=O)C1CN(C(C)C)CCN1c1ncccn1` (stereo unspecified) the “Percent Effect” value was 82.95%.
For `Cn1ncc2c(NCCOCc3ccccc3)nc(C3CCCC3)nc21`, the “Percent Effect” value was 18.15%.
For `COCCN(Cc1ccc(F)cc1Cl)C(=O)c1ccncc1`, the “Percent Effect” value was -4.791%.
For `Cn1ccc2c(C(=O)NCCCS(C)(=O)=O)cccc21`, the “Percent Effect” value was -9.064%.
With `Clc1cc(Cl)cc(CN2CCC(NCc3ncc[nH]3)CC2)c1` the “Percent Effect” value was 21.36%.
`Cc1noc(CN(C)Cc2cnc(N3CCOCC3)nc2)n1` was tested, and the “Percent Effect” value was -9.212%.
`Cc1c(CNC(=O)Nc2cccc3c2CCN3C)cnn1C` was tested, and the “Percent Effect” value was -8.63%.
With `CC(=O)N1CCCC2(CN(Cc3ccc(C)s3)CCO2)C1.O=C(O)C(F)(F)F` (stereo unspecified) the “Percent Effect” value was 0.2205%.
With `CC(C)N(CC(N)=O)Cc1cccc(C(F)(F)F)c1` the “Percent Effect” value was -6.914%.
In the case of `Cc1cc(NC(C)C(=O)NCC(F)(F)F)nc(-c2ccncc2)n1` (stereo unspecified), the “Percent Effect” value is reported as 14.05%.
`COCc1ccccc1C(=O)NS(=O)(=O)CCCC#N` was tested, and the “Percent Effect” value was -8.648%.
`O=C(c1ccc[nH]1)N1CC2(CCN(c3nccs3)C2)C1` was tested, and the “Percent Effect” value was -14.28%.
`CC1CCCN(C(=O)CCc2cccnc2)C1` (stereo unspecified) was tested, and the “Percent Effect” value was -4.583%.
With `CC(=O)NCC1CCCN(C(=O)Cc2c(C)noc2C)C1` (stereo unspecified) the “Percent Effect” value was 118.6%.
In the case of `O=C(CN1CSCC1=O)NCC1CCN(c2ccccc2)C1` (stereo unspecified), the “Percent Effect” value is reported as -5.821%.
With `CC(CCc1ccc(O)cc1)NC1CCN(C(=O)C(C)C)CC1` (stereo unspecified) the “Percent Effect” value was 2.314%.
With `Cc1noc(CN(C)C(=O)c2n[nH]c(N)c2-c2ccccc2)n1` the “Percent Effect” value was 101.7%.
In the case of `CN(C(=O)COC1CCCCC1)C1CCN(CC2CCOC2)CC1` (stereo unspecified), the “Percent Effect” value is reported as -5.016%.
For `COCc1nc(CNC2CCSC2)no1` (stereo unspecified), the “Percent Effect” value was -14.23%.
For `Cl.O=C(NCC1CCCO1)c1cc(-c2ccncc2)c2cnccc2n1` (stereo unspecified), the “Percent Effect” value was 81.36%.
With `Cc1cnc(N2CCCC(O)C2)nc1-c1ccnn1C` (stereo unspecified) the “Percent Effect” value was -3.995%.
In the case of `CC(C)(C)c1c[nH]c([C@@H]2COCCN2C2CCCCC2)n1`, the “Percent Effect” value is reported as -16.61%.
With `Cn1c(C2CC2)nc2c1CCN(CC(=O)Nc1nncs1)C2` the “Percent Effect” value was -1.4%.
`O=C(Cn1c(=O)oc2ccccc21)N1Cc2cnn(CCO)c2C1` was tested, and the “Percent Effect” value was -5.203%.
`CN(C(=O)CCc1cccs1)C1CCCN(C2Cc3ccccc3C2)C1` (stereo unspecified) was tested, and the “Percent Effect” value was -51.14%.
`O=C(NCCn1ccnc1)N1CCN(Cc2ccsc2)CC1` was tested, and the “Percent Effect” value was 102.5%.
With `Cc1cccc(CN2CCc3onc(CN(C)C)c3C2)n1` the “Percent Effect” value was 101.4%.
`O=S1(=O)CCC(n2cc(CNc3ccccc3Br)cn2)C1` (stereo unspecified) was tested, and the “Percent Effect” value was 3.444%.
For `O=C(O)C(F)(F)F.O=C(O)C(F)(F)F.O=C(c1cccnc1)N1CCn2nnc(COc3cccnc3)c2C1`, the “Percent Effect” value was -17.53%.

— ChEMBL document CHEMBL3988442, “University of Dundee, Small-Polar-MMV Screening Library” (2021)
